This is a sample that favours compounds with a hit; in the whole collection about 21% have one here.
TDP1 cell noCPT: qHTS for Inhibitors of human tyrosyl-DNA phosphodiesterase 1 (TDP1): qHTS in cells in absence of CPT | DT40 Tdp1-/- hTDP1 cells, no CPT, ATP luminescence, 48 h | Potency, µM (titrated, usually from 46.2 µM), inactives show at the top dose activity change, negative = growth inhibition, usual class: inhibitors | 420,000 tested, 15% active | AID 686978, 2013; further: potency means the concentration at half of the fitted maximal effect; nearly all actives have a fitted effect of over 55% in size
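Luminescent ATP content (CellTiter-Glo) served as the growth readout. Knockout chicken DT40 cells expressing human TDP1 were exposed to compounds without camptothecin for a minimum 48 hr at 37 °C.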
TDP1 cell CPT: qHTS for Inhibitors of human tyrosyl-DNA phosphodiesterase 1 (TDP1): qHTS in cells in presence of CPT. chicken DT40 Tdp1-/-;hTDP1 cells + 20 nM CPT, ATP luminescence, 48 h. 420,000 tested, 12% active. AID 686979, 2013. Potency, µM (doses to about 46.2 µM), without a hit: top-dose activity change, negative = growth inhibition, hits mostly inhibitors; further: potency means the concentration at half of the fitted maximal effect; nearly all actives have a fitted effect of over 55% in size
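Chicken DT40 Tdp1-/- cells complemented with human TDP1, 400 cells/well, exposed to compounds plus 20 nM camptothecin for at least 48 h at 37 C; viability read as ATP content by CellTiter-Glo luminescence.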
IL-1B inflam inh: qHTS for Inhibitors of Inflammasome Signaling: IL-1-beta AlphaLISA Primary Screen; activity change, % at 57.5 µM; 360,000 tested, 4.7% active; THP-1 LPS/ATP IL-1B secretion, AlphaLISA, 16 h; active compounds read low; in the data active means activity change below about -50%; inconclusive means mostly about -30% to -49%
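Secreted IL-1B measured by AlphaLISA bead assay after 16 h compound exposure of THP-1 cells; compounds (final up to 57.5 uM) added 1 h before LPS (250 ng/mL) and ATP (1.25 mM) stimulation; lower signal means less secretion.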
VP16 counter: VP16 counterscreen qHTS for inhibitors of ROR gamma transcriptional activity; AID 2546, 2010; Drosophila S2 Gal4-VP16 UAS-luciferase, luminescence, 20 h; Potency, µM (highest dose often 53.6 µM), for the others: at the highest dose activity, negative = inhibition, hits mostly inhibitors; 310,000 tested, 3.5% active;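 further: Gal4-VP16 expression switched on by copper sulfate through the metallothionein promoter; potency means the concentration at half of the fitted maximal effect; nearly all actives have a fitted effect of over 50% in size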
ELG1 repair inh: qHTS screen for small molecules that inhibit ELG1-dependent DNA repair in human embryonic kidney (HEK293T) cells expressing luciferase-tagged ELG1; HEK293T ELG1-luciferase reporter, luminescence, 16 h; DNA damage induced by 5-fluorouridine; Potency, µM (titrated, usually from 46.1 µM), inactives show top-dose activity change, negative = inhibition, hits mostly inhibitors; 330,000 tested, 2.3% active; AID 504467, 2011; further: potency means the concentration at half of the fitted maximal effect; nearly all actives have a fitted effect of over 55% in size
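5-Fluorouridine DNA damage + compound/DMSO, 2,000 cells/well, 16 h, 37 °C/5% CO2. ONE-Glo, 30 min RT, luminescence. Readout = decrease in reporter signal.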
RORg inh: qHTS for inhibitors of ROR gamma transcriptional activity; Nuclear receptor ROR-gamma (Mus musculus), P51450; Potency, µM (doses to about 53.6 µM), without a hit: at the top dose activity change, negative = inhibition, most hits filed as inhibitors; 310,000 tested, 5.4% active; Drosophila S2 Gal4-RORgamma UAS-luciferase reporter, 20 h; further: potency means the concentration at half of the fitted maximal effect; nearly all actives have a fitted effect of over 60% in size
Target sequence (P51450 whole entry, looked up, the tested form may be a part): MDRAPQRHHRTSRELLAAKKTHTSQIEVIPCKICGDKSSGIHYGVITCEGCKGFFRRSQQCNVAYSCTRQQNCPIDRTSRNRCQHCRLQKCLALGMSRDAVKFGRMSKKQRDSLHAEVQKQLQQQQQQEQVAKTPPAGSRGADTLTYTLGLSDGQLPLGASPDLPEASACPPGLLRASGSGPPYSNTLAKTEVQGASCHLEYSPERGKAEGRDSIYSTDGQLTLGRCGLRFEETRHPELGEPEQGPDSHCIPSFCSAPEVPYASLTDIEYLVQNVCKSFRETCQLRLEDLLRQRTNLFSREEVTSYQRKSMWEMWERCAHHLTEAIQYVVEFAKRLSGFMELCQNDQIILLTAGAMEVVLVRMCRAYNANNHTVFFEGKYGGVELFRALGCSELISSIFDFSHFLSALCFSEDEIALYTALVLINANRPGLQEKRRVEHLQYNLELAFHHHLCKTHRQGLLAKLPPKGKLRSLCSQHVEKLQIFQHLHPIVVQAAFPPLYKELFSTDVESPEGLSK
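A Gal4/UAS one-hybrid system in insect cells: metallothionein-promoter Gal4–ROR gamma fusion plus Photinus luciferase reporter. Copper sulfate 700 uM final, 20 hr ambient incubation, luminescent detection after 10 min with reagent.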
* marks the source's active call; other numbers are inactive results; ? = inconclusive; . = no result shown; [ ] = dose if it differs, or a comment. Unless noted, the call rests on the fitted dose curve; in most records, active means well fitted curve in the direction sought with a large enough effect; inconclusive means small, poorly fitted or top-dose-only effect, or another doubt; inactive means no such curve, though single readings can be large; an effect the other way counts as inactive or inconclusive. On the % scale 0 is the no-effect control and ±100 the full control effect.

SMILES	TDP1 cell noCPT	TDP1 cell CPT	IL-1B inflam inh	VP16 counter	ELG1 repair inh	RORg inh
CN(c1ccccc1C(=O)N1CCN(c2cccc(Cl)c2)CC1)S(C)(=O)=O	-25.7%	-24.8%	8.5	14.7%	-14.7%	25.4%
COc1ccccc1N1CCN(c2nc(-c3ccc(C)cc3)nc3ccccc23)CC1	23.1µM*	23.1µM*	.	.	.	.
O=C(Cn1ccn(-c2ccc(F)cc2)c(=O)c1=O)NCCc1ccccc1	0.6%	0.3%	.	.	.	.
Cc1cccc(NC(=O)NNC(=O)c2cc3ccccc3cc2O)c1C	-22.0%	12.7%	35.9	-6.5%	-9.1%	8.8%
CC(Cc1cccs1)NC(=S)Nc1ccc(F)cc1 (stereo not given)	?	?	-1.4	15.8µM*	7.6%	3.16µM*
O=C1Cc2c(-c3ccccc3)cc(-c3cccc(Cl)c3)nc2-c2ccccc2N1	?	20.6µM*	0.0	.	.	.
COCCNc1ncnc2ccc(-c3ccc(N(C)C)cc3)cc12	?	?	.	-3.3%	.	?
CCN(CC)S(=O)(=O)c1ccc2c(c1)nc(CCC(=O)Nc1cccc(C(F)(F)F)c1)n2CC	?	29.1µM*	?	-8.9%	-24.4%	10.6%
O=C(Nc1ccccc1Cl)N1CCCN(c2nc(-c3ccccc3)ns2)CC1	?	?	-20.5	-7.6%	?	23.1%
O=C(COC(=O)Cc1ccccc1)NCc1ccc2c(c1)OCO2	-13.2%	4.3%	-2.8	.	19.2%	.
O=C(Nc1ccc(Cl)cc1)c1nc[nH]c1C(=O)NCCN(CCNC(=O)c1[nH]cnc1C(=O)Nc1ccc(Cl)cc1)CCNC(=O)c1[nH]cnc1C(=O)Nc1ccc(Cl)cc1	?	?	-21.8	.	1.7%	.
CCOc1cccc(C2c3[nH]c4ccccc4c3CCN2C(=O)c2ccccc2F)c1 (stereo not given)	16.4µM*	?	.	.	.	.
Cc1onc(-c2ccccc2)c1C(=O)NC(=S)NNC(=O)c1ccncc1	?	?	9.8	?	-0.2%	?
CCOC(=O)c1ccc(NC(=O)CC2C(=O)N(c3cccc(OC)c3)C(=O)N2Cc2ccc(OC)cc2)cc1 (stereo not given)	?	20.6µM*	.	.	.	.
COc1ccccc1-c1nc2cc3ccccc3cc2nc1-c1ccccc1OC	?	?	-12.7	-8.0%	20.6µM*	-1.6%
O=C(C[C@H]1C/C=C\CC[C@H](Cc2ccc(F)cc2)C(=O)OCCNC1=O)NCCO	2.4%	-8.8%	-6.9	.	8.0%	.
Cc1ccc(C)c(NC(=O)Cn2ccn(-c3ccc4c(c3)OCO4)c(=O)c2=O)c1	3.9%	-4.2%	6.5	.	0.0%	.
O=C(CN1CCN(c2ccccn2)CC1)Nc1ccc(OC(F)(F)F)cc1	23.1µM*	-4.6%	-25.0	5.9%	-12.4%	52.5%
COc1cc2ccccc2ccc1=NO	11.6µM*	16.4µM*	?	.	.	.
Cc1cc(S(=O)(=O)N2CCN(C(=O)CCC(=O)N3CCOCC3)CC2)ccc1Br	8.5%	-15.5%	-11.3	-9.3%	-8.5%	-4.3%
CN(CC(=O)Nc1ccc2c(c1)OCO2)S(=O)(=O)c1cccs1	-1.5%	-1.8%	-19.3	20.4%	?	10.6%
CCCCCc1cc(=O)oc2c(C(CCN3CCCC3)c3cc(OC)c(OC)c(OC)c3)c(OC)cc(OC)c12 (stereo not given)	16.4µM*	5.8µM*	-5.1	-3.0%	2.8%	-3.0%
COC(=O)c1ccc(C2C(Oc3ccccc3)C(=O)N2CCc2ccc(F)cc2)cc1 (stereo not given)	?	?	-6.9	?	14.3%	?
CCCCOc1cccc(C(=O)N(Cc2ccc(Cl)cc2)C2CCS(=O)(=O)C2)c1 (stereo not given)	?	14.6µM*	.	.	.	.
CCOC(=O)C(c1nc2ccccc2[nH]1)n1c(-c2ccccn2)nc2ccccc21 (stereo not given)	-29.5%	?	-25.0	.	.	.
SMILES	TDP1 cell noCPT	TDP1 cell CPT	IL-1B inflam inh	VP16 counter	ELG1 repair inh	RORg inh
COc1ccc(NC(=O)c2cnc(SC)nc2)cc1	11.6µM*	14.6µM*	8.8	24.6%	-15.1%	38.1%
Nc1ncnc2c1ncn2[C@@H]1O[C@H](COP(=O)(O)O)[C@@H](O)[C@H]1O	4.4%	?	-8.3	-18.0%	-11.6%	-26.5%
O=C(O)c1ccc(NS(=O)(=O)c2ccsc2C(=O)O)cc1	.	.	.	3.8%	.	-26.4%
C[C@@H]1CN([C@H](C)CO)C(=O)CCCn2cc(nn2)CO[C@H]1CN(C)C(=O)C1CCCCC1	6.9%	-4.2%	-8.5	.	.	.
CCCN(C(=O)Cn1c(=O)oc2cc(Cl)ccc21)c1ccc(C(C)C)cc1	?	20.6µM*	.	.	.	.
CC(=O)N1CCc2c(sc(NC(=O)c3ccc4c(c3)OCCO4)c2C#N)C1	3.66µM*	4.11µM*	24.9	8.7%	?	4.0%
O=C(Cn1ncc2c([nH]c3ccccc32)c1=O)N1CCN(c2ccc(F)cc2)CC1	21.5%	-14.6%	-6.8	1.2%	1.1%	-0.4%
COc1cc(C=C(C(C)=O)C(C)=O)ccc1O	?	-23.4%	-66.8*	4.1%	5.2%	-39.3%
Cc1ccccc1-c1cncnc1N1CCNCC1	-7.2%	5.7%	.	12.2%	.	-0.2%
CC(C)(C)c1ccc(OCCNC(=S)NC(=O)c2cccnc2)cc1	-18.1%	6.7%	10.6	?	6.3%	12.6µM*
C/C1=C2N=C(/C=C3N=C(/C(C)=C4\[N-]C(C)(C5N=C1C(C)(CCC(=O)NCC(C)OP(=O)([O-])O[C@H]1C(O)C(n6cnc7cc(C)c(C)cc76)O[C@@H]1CO)C5CC(N)=O)C(C)(CC(N)=O)C4CCC(N)=O)C(C)(CC(N)=O)C\3CCC(N)=O)C(C)(C)C/2CCC(N)=O.[CH2-]C1OC(n2cnc3c(N)ncnc32)C(O)C1O.[Co] (stereo not given in full)	.	.	.	-18.1%	.	-12.0%
COc1ccc(NC2=C(NC(C)=O)C(=O)c3ccccc3C2=O)cc1	18.4µM*	13µM*	-5.3	-15.4%	-20.7%	-42.3%
Cc1cc(C)cc(N2Cc3ccccc3C2)c1	-4.7%	5.7%	19.8	9.1%	?	43.4%
CNCC(=O)NCC(=O)N[C@@H](Cc1ccccc1)C(=O)N[C@@H](CC(C)C)C(=O)O	-14.9%[4.12 µM]	-16.8%[4.12 µM]	.	.	.	.
O=C(/C=C/c1ccccc1)c1ccc2ccccc2c1	16.4µM*	?	?	.	.	.
Cc1noc(C)c1C(=O)N1CCC[C@@]2(CCN(c3ccccc3)C2)C1	?	7.2%	.	-4.4%	.	26.3%
CN(C)S(=O)(=O)c1ccc(C(=O)NCCSc2c(-c3ccc(Br)cc3)[nH]c3ccccc23)cc1	2.31µM*	4.11µM*	.	.	.	.
COc1ccc(NC(=S)N=Nc2c(O)[nH]c3ccccc23)cc1	5.8µM*	8.2µM*	34.1	3.55µM*	?	1.26µM*

Bioassay records deposited in PubChem by National Center for Advancing Translational Sciences (NCATS).
